From the supplement of paper PMC6522484
± gives the standard deviation of the averaged measurements.

What was measured:
DLD1 [1] = assay: cell viability (CellTiter-Glo) relative to plate median (fraction of plate median); higher = more viable cells; conditions: 5 µM; treatment time 24 h; reporter: 7TFP
Procedure, shortened: (§1)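 Two independent replicates were averaged for each reported value. Library compounds were applied at a final 5 µM for 24 h to colorectal cancer cell lines stably expressing lentiviral TCF/Wnt firefly luciferase reporters. Firefly luciferase or CellTiterGlo luminescence from each well was normalised to the plate median.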

HCT116 = assay: as above; conditions: 5 µM; treatment time 24 h; reporter: TCF4/Wnt
Procedure, shortened: as §1

SW480 [2] = assay: as above; conditions: 5 µM; treatment time 24 h; reporter: 7TFP
Procedure, shortened: as §1

DLD1 [3] = assay: TCF/Wnt firefly luciferase reporter signal relative to plate median (fraction of plate median); higher = higher Wnt reporter signal; conditions: 5 µM; treatment time 24 h; reporter: 7TFP
Procedure, shortened: as §1

SW480 [4] = assay: as above; conditions: 5 µM; treatment time 24 h; reporter: 7TFP
Procedure, shortened: as §1

Compound | cell viability (DLD1 [1]) | cell viability (HCT116) | cell viability (SW480 [2]) | TCF/Wnt firefly luciferase reporter signal (DLD1 [3]) | TCF/Wnt firefly luciferase reporter signal (SW480 [4])
C=C(CC[C@@H](C(=O)O)[C@H]1CC[C@@]2(C)C3=C(CC[C@]12C)[C@@]1(C)CC[C@H](O)C(C)(C)[C@@H]1CC3)C(C)C [Eburicoic acid] | 0.994 ± 0.052 | 0.923 ± 0.15 | 1.01 ± 0.03 | 0.878 ± 0.023 | 0.983 ± 0.013
COC(=O)c1c(C)cc(OC)cc1O | 0.99 ± 0.071 | 1.03 ± 0.081 | 0.951 ± 0.05 | 0.885 ± 0.047 | 0.869 ± 0.08
CCC(=O)OCC(=O)[C@@]1(OC(=O)CC)[C@@H](C)C[C@H]2[C@@H]3CCC4=CC(=O)C=C[C@]4(C)[C@@]3(F)[C@@H](O)C[C@@]21C | 1.015 ± 0.0071 | 1.03 ± 0.073 | 0.963 ± 0.018 | 0.876 ± 0.12 | 0.941 ± 0.014
Nc1nccs1 | 0.985 ± 0.079 | 1 ± 0.14 | 1.02 ± 0.033 | 1.06 ± 0.13 | 0.986 ± 0.021
C=C1C2CCC3(C)C(c4ccoc4)OC(=O)CC13OC1CC(=O)C(C)(C)C(CC(=O)OC)C12C (stereo not given) | 0.97 ± 0.012 | 0.934 ± 0.0099 | 0.925 ± 0.044 | 1.04 ± 0.12 | 1.09 ± 0.13
CC(=O)c1oc2cc3[nH]c(=O)cc(C)c3cc2c1C [2-Acetyl-3,5-dimethylfuro[3,2-g]quinolin-7-one (VFT-05)] | 0.8435 ± 0.0035 | 0.998 ± 0.059 | 0.885 ± 0.0092 | 0.8825 ± 0.0035 | 0.979 ± 0.072
O=c1[nH]c(=O)n([C@H]2C[C@H](O)[C@@H](CO)O2)cc1F | 0.609 ± 0.026 | 1.05 ± 0.057 | 0.963 ± 0.024 | 0.688 ± 0.12 | 0.971 ± 0.069
CC(=O)O[C@@H]1C[C@H]2C(C)(C)C(=O)CC[C@]2(C)[C@H]2CC[C@@]3(C)[C@H](c4ccoc4)OC(=O)[C@H]4O[C@]43[C@@]21C | 0.999 ± 0.086 | 0.986 ± 0.011 | 1.01 ± 0.026 | 0.949 ± 0.087 | 0.899 ± 0.021
CN(Cc1cc(Br)cc(Br)c1N)C1CCCCC1 | 0.975 ± 0.036 | 1.04 ± 0.035 | 0.905 ± 0.052 | 0.8435 ± 0.0035 | 0.867 ± 0.022
CC(=O)/C=C\[C@@H]1[C@@]2(C)CCCC(C)(C)C2CC[C@@]1(C)O (stereo not given in full) | 1 ± 0.025 | 1.14 ± 0.05 | 1.055 ± 0.0071 | 1.165 ± 0.0071 | 0.93 ± 0.11
Nc1nc2c(ncn2COCCO)c(=O)[nH]1 | 1 ± 0.11 | 1.01 ± 0.034 | 0.955 ± 0.078 | 0.991 ± 0.056 | 0.973 ± 0.053
O=C(O)C1=CC(=C(c2ccc(O)c(C(=O)O)c2)c2ccc(O)c(C(=O)O)c2)C=CC1=O | 1.03 ± 0.14 | 1.03 ± 0.028 | 1.06 ± 0.05 | 0.996 ± 0.09 | 1.01 ± 0.049
O=C(O)c1cc(=O)c2c(OCC(O)COc3cccc4oc(C(=O)O)cc(=O)c34)cccc2o1 | 1.04 ± 0.06 | 0.9275 ± 0.0021 | 1.09 ± 0.13 | 0.902 ± 0.036 | 1.01 ± 0.081
O=C(/C=C/c1ccccc1)c1ccc(O[C@@H]2O[C@H](CO)[C@@H](O)[C@H](O)[C@H]2O)cc1O | 0.947 ± 0.022 | 0.83 ± 0.04 | 0.978 ± 0.018 | 1.02 ± 0.036 | 1.13 ± 0.057
C[C@@H]1C/C=C/C=C/C=C/C=C/[C@H](O[C@@H]2O[C@H](C)[C@@H](O)[C@H](N)[C@@H]2O)C[C@@H]2O[C@](O)(C[C@@H](O)C[C@H]3O[C@@H]3/C=C/C(=O)O1)C[C@H](O)[C@H]2C(=O)O | 1.03 ± 0.08 | 0.915 ± 0.13 | 0.987 ± 0.019 | 0.921 ± 0.033 | 0.962 ± 0.028
Cc1cccc(C)c1NC(=O)C1CCCCN1C (stereo not given) | 1 ± 0.078 | 0.959 ± 0.1 | 0.971 ± 0.035 | 1.05 ± 0.035 | 1.04 ± 0.12
N[C@@H](CCC(=O)N[C@@H](CS)C(=O)NCC(=O)O)C(=O)O | 1.03 ± 0.042 | 1.06 ± 0.11 | 1.02 | 1.03 | 1.13 ± 0.13

Compound | cell viability (DLD1 [1]) | cell viability (HCT116) | cell viability (SW480 [2]) | TCF/Wnt firefly luciferase reporter signal (DLD1 [3]) | TCF/Wnt firefly luciferase reporter signal (SW480 [4])
Oc1c(Cl)cc(Cl)c(Cl)c1Cc1c(O)c(Cl)cc(Cl)c1Cl | 0.934 ± 0.021 | 1.03 ± 0.1 | 1.02 ± 0.028 | 1.34 ± 0.18 | 1.15 ± 0.021
O=[N+]([O-])c1cccc2c(Br)[nH]nc12 | 0.994 ± 0.0057 | 1.02 ± 0.021 | 0.957 ± 0.034 | 0.984 ± 0.037 | 0.967 ± 0.13
N=c1ccn2c(n1)O[C@H]1[C@H](O)[C@@H](CO)O[C@H]12 | 1.16 ± 0.078 | 0.942 ± 0.034 | 1.15 ± 0.028 | 1.08 ± 0.11 | 1.1
O=c1c(O)c(-c2ccc(O)cc2)oc2ccccc12 | 0.975 ± 0.05 | 1.16 ± 0.05 | 1.01 ± 0.034 | 1.05 ± 0.028 | 0.957 ± 0.047
Oc1c(I)cc(I)c2cccnc12 | 0.992 ± 0.11 | 0.931 ± 0.035 | 0.939 ± 0.016 | 0.928 ± 0.026 | 0.984 ± 0.14
CN1CCC[C@@H]1CCO[C@](C)(c1ccccc1)c1ccc(Cl)cc1 | 0.982 ± 0.096 | 0.917 ± 0.018 | 1.05 ± 0.042 | 0.913 ± 0.19 | 0.87 ± 0.041
CC1(C)C2CC(=O)O[C@@]3(C)C4=CC(=O)O[C@@H](c5ccoc5)[C@]4(C)CCC3[C@@]2(C)C=C[C@H]1O (stereo not given in full) | 0.95 ± 0.065 | 1.03 ± 0.047 | 0.993 ± 0.024 | 1.05 ± 0.11 | 1.04 ± 0.16
C[C@]12C=CC(=O)C=C1CC[C@@H]1[C@@H]2[C@@H](O)C[C@@]2(C)[C@H]1CC[C@]2(O)C(=O)CO | 1.01 ± 0.014 | 1.09 ± 0.035 | 1.04 ± 0.069 | 1.03 ± 0.035 | 1.04 ± 0.088
COc1ccc([C@@H]2Sc3ccccc3N(CCN(C)C)C(=O)[C@@H]2OC(C)=O)cc1 | 0.931 ± 0.17 | 0.975 ± 0.028 | 1.01 ± 0.033 | 0.883 ± 0.029 | 0.989 ± 0.059
Cc1cc(C(C)(C)CC(C)(C)C)ccc1OCCOCC[N+](C)(C)Cc1ccccc1 | 1.02 ± 0.069 | 0.977 ± 0.076 | 1.08 ± 0.014 | 0.87 ± 0.061 | 0.909 ± 0.028
COc1c(O)cc2c(-c3ccccc3)cc(=O)oc2c1OC | 0.989 ± 0.016 | 1.03 ± 0.028 | 0.977 ± 0.061 | 1.03 | 0.977 ± 0.033
COc1cc2c(cc1OC)C(=O)OC2 | 0.982 ± 0.054 | 1.12 | 1.025 ± 0.0071 | 1.22 ± 0.014 | 1.06 ± 0.014
C[C@@H]1C[C@H]2O[C@@H]2/C=C\C=C\C(=O)Cc2c(Cl)c(O)cc(O)c2C(=O)O1 [Radicicol] | 1.07 ± 0.035 | 0.802 ± 0.086 | 1.07 ± 0.099 | 0.898 ± 0.16 | 0.785 ± 0.035
CC(=O)Oc1cc2c(c(C)c1OC(C)=O)CC=C1[C@@]2(C)CC[C@@]2(C)C3C[C@](C)(C(=O)O)CC[C@]3(C)CC[C@]12C (stereo not given in full) | 0.903 ± 0.12 | 0.958 ± 0.16 | 0.953 ± 0.081 | 0.869 ± 0.064 | 0.898 ± 0.12
CC(C)(O)CC[C@@H](O)[C@](C)(O)[C@H]1CC[C@@]2(O)C3=CC(=O)[C@@H]4C[C@@H](O)[C@@H](O)C[C@]4(C)[C@H]3CC[C@]12C | 0.977 ± 0.021 | 1.08 ± 0.042 | 1.01 | 1.1 ± 0.21 | 1.14 ± 0.064
COC[C@H]1O[C@@H](OC2OC[C@@H]3O[C@]4(O[C@H]3[C@H]2OC(=O)C(C)C)O[C@H](C)[C@@](O)(C(C)=O)[C@@H]2OCO[C@H]24)[C@@H](OC)[C@@H](O)[C@@H]1O[C@@H]1O[C@H](C)[C@H](OC)[C@H](O[C@H]2C[C@@]3(C)OC4(C[C@@H](O)[C@H](O[C@H]5C[C@@H](O)[C@H](OC(=O)c6c(C)c(Cl)c(O)c(Cl)c6OC)[C@@H](C)O5)[C@@H](C)O4)O[C@@H]3[C@@H](C)O2)[C@H]1O (stereo not given in full) [Avilamycin A] | 0.977 ± 0.033 | 1.02 ± 0.042 | 0.991 ± 0.042 | 1.03 ± 0.028 | 1.03 ± 0.078
